VCAM1 TNFa inh: inhibitors of TNFa-induced VCAM1 expression, primary screen, imaging, HUVEC, TNFa stimulus, immunofluorescence; hit rate 0.48% among 95,000; AID 802, 2007; HUVEC TNFa-induced VCAM-1 immunofluorescence, high-content imaging; inhibition, % at 2 µM;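 active = inhibition above the batch mean plus 3 SD, with images confirmed as a hit by eye, cut at about 37% in these data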
HUVEC tox TNFa: cytotoxicity in TNFa-stimulated HUVEC, primary screen, cytotoxicity control for VCAM1 expression modulator project, imaging, Hoechst nuclei count; HUVEC TNFalpha-stimulated, Hoechst cell count; cell count reduction, % at 2 µM; hit rate 0.17% among 93,000;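 active = cell count reduction exceeding the screen mean by over 5 SD, scaled to untreated wells per plate, cut at about 78% in these data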;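 also: cells counted after 24 h of TNF alpha exposure following the 1 h pretreatment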
F-actin modifier: modifiers of F-actin cytoskeleton organization, primary screen, imaging, HUVEC, phalloidin staining, high-content imaging; HUVEC TNFa F-actin phalloidin imaging; inhibition, % at 2 µM; hit rate 0.18% among 91,000;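 active = inhibition above the batch mean plus 3 SD and confirmed as a hit by visual image inspection, cut at about 30% in these data, passing the limit was not always enough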
E-sel TNF inh: E-selectin induction blockers in HUVEC – imaging, immunofluorescence, high content, primary screen. HUVEC TNFa-induced E-selectin immunofluorescence. inhibition, % at 2 µM. hit rate 0.71% among 120,000. AID 1246, 2008;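 active = inhibition above the batch mean plus 3 SD, and confirmed as a hit on visual image review, cut at about 43% in these data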
Hits are given with their value; n = inactive; x = no result given. Only some compounds are listed: those with a hit (about 1% of all), similar ones and a draw of the others.

SMILES	VCAM1 TNFa inh	HUVEC tox TNFa	F-actin modifier	E-sel TNF inh
COc1cc(NC(=O)CCCc2c[nH]c3ccccc23)cc(OC)c1	x	x	x	n
COc1ccc(Cc2n[nH]c(=S)n2N)cc1OC	x	x	x	n
C#CCN1C(=O)C(O)(CC(=O)c2cccc(OC)c2)c2ccccc21 (stereo unspecified)	n	n	n	85.2
O=C(/C=C/c1ccccc1)Nc1ncn[nH]1	n	n	n	60
COc1cccc(C(=O)N/N=C/c2ccc(OC3CSC3)cc2)c1	x	93.9	n	n
C=CCCCOc1ccc(C(=O)O)cc1	76	n	n	n
O=C(O)CSC1c2ccccc2C(=O)N1Cc1ccccc1 (stereo unspecified)	n	n	n	69
CCn1c(SCC(=O)NCC2CCCO2)nc2c(c1=O)SC(C)C2 (stereo unspecified)	x	x	x	92
Cc1ccc(-n2c(C)cc(C=C(C#N)C#N)c2C)cc1	n	n	n	52
Cc1cccc(N2CCN(C(=O)c3ccoc3C)CC2)c1C	x	x	x	n
CC(C)(C)SCCNC(=O)CN(c1ccc(F)c(Cl)c1)S(C)(=O)=O	n	n	n	n
Cc1nc(=O)c(-c2ccccc2)c(C)n1-c1ccc(S(N)(=O)=O)cc1	n	n	n	99.9
CCOc1ccc(Nc2cc(C)nc(N3CCOCC3)n2)cc1	n	n	n	n
c1csc(C(c2nnnn2C2CCCC2)N2CCOCC2)c1 (stereo unspecified)	x	x	x	n
O=C(CNC(=O)c1ccccc1Cl)OC1CCOC1=O (stereo unspecified)	x	x	x	n
O=C(CCl)Nc1cccc(Oc2ccccc2)c1	x	x	x	n
COC(=O)CCN1CCN(S(=O)(=O)c2ccccc2Br)CC1	x	x	x	n
CC(C)(C)SCCNC(=O)CN(c1ccc(F)cc1)S(C)(=O)=O	90	79	n	x
O=C(CN1CCCCCC1=O)OCc1ncc(-c2ccccc2)o1	90	n	n	x
Cn1nc(C(=O)OCC(=O)N2CCc3ccccc32)c2ccccc2c1=O	77	88	n	x
CCOC(=O)/C(=C\c1cccnc1)C(=O)c1cc(C(C)=O)c(Nc2ccccc2)s1	54	n	x	n
CC(NC(=O)COc1cccc(Br)c1)C(=O)O (stereo unspecified)	n	n	n	77
Cc1cccn2c(CNC3CCCc4ccccc43)c(C(=O)N3CCCCC3)nc12 (stereo unspecified)	x	x	x	n
COCCNC(=O)NC(=O)CN1CCCc2ccccc21	x	x	x	n
CCOC(=O)C(NC(=O)c1ccc(Cl)cc1Cl)(Nc1ccc(C)cc1)C(F)(F)F (stereo unspecified)	n	n	n	n
SMILES	VCAM1 TNFa inh	HUVEC tox TNFa	F-actin modifier	E-sel TNF inh
CN(C(=S)Nc1ccc(Oc2ccccc2)cc1)c1ccc(O)cc1	x	x	x	87
CCC(=O)NCCCc1nc2ccccc2n1Cc1ccccc1F	x	x	x	n
Cc1ccn2cc(CCNS(=O)(=O)c3ccc(F)c(C(F)(F)F)c3)nc2c1	n	n	n	88.8
CCCCCCC(C)NC(=S)Nc1cc(S(=O)(=O)N(C)C)ccc1C (stereo unspecified)	x	x	x	n
Cc1ccc(S(=O)(=O)N2CCN(C(=S)NCc3ccc4c(c3)OCO4)CC2)cc1	x	x	x	n
CCOC(=O)c1cccc(NC(=O)CSc2nnc(-c3ccoc3C)n2CCOC)c1	n	91	n	100
CCOc1ccc(OCC)c(NC(=O)CN2CCN(c3cccc(C)c3)CC2)c1	x	x	x	95.5
Cc1cc(NC(=O)NC2CC(=O)N(c3ccc4c(c3)OCCO4)C2)no1 (stereo unspecified)	x	x	x	n
O=C(Oc1ccc(/C=N/Nc2ccccc2)cc1)c1ccccc1	n	n	n	58
CCOC(=O)c1cnc2ccc(C(=O)OC)cc2c1Nc1cccc(C(=O)O)c1	x	x	x	n
CC1(C)Cc2c(sc(NC(=O)C(C)(C)C)c2C#N)C(C)(C)N1	n	89	76	n
CCCCCCOC(=O)/C=C/c1c(C)[nH]c(=O)[nH]c1=O	n	n	n	74.0
COC(=O)c1cnc(SCc2ccc(C)cc2)n1C	x	x	x	69
Cc1ccc(NC(=O)Cn2cnc3sc(C(=O)NCCN(C)C)c(C)c3c2=O)cc1Cl	n	n	n	50
COc1ccc(C(=O)NCc2ccc3c(c2)OCO3)cc1S(=O)(=O)NCc1ccc(Cl)cc1	x	x	x	n
COc1ccc(N2CCN(C(=O)Cn3c(=O)[nH]c4ccccc4c3=O)CC2)cc1	x	x	x	n
S=C(NCC1CCCO1)NC1CC1 (stereo unspecified)	x	x	x	n
CCc1nnc(NC(=O)[C@@H](NC(=O)c2cccc(S(=O)(=O)N(CC)CC)c2)C(C)C)s1	n	n	n	n
Cc1ccccc1-c1nc(CN2CCC(C(=O)NCCCN3CC(C)CC(C)C3)CC2)c(C)o1 (stereo unspecified)	43	n	n	n
C=CCNC(=S)NNC(=O)C(CCCC)CC(C)(C)O (stereo unspecified)	n	x	n	n
Nc1nnnn1/N=C/C(Br)=C/c1ccccc1	53.6	n	n	n
C=CCNC(=O)/C=C/c1cccs1	x	x	x	94
CCOC(=O)C1CCN(C(=O)NS(=O)(=O)c2ccc(C)cc2)CC1	x	x	x	n
Cc1ccccc1CN1C(=O)C2(OCCCO2)c2ccccc21	n	n	64.5	n
O=C(c1ccco1)N1CCN(C(=O)N2c3ccccc3Sc3ccccc32)CC1	83	n	n	n
SMILES	VCAM1 TNFa inh	HUVEC tox TNFa	F-actin modifier	E-sel TNF inh
CCC1CCCCN1C(=O)COc1ccccc1NC(C)=O (stereo unspecified)	x	x	x	n
Cn1nnnc1SCc1nnc(-c2ccc(Cl)cc2)o1	n	n	n	63.0
COc1ccc(OC2C(=O)N(Cc3ccc4c(c3)OCO4)C2c2sccc2C)cc1 (stereo unspecified)	n	n	n	n
N#CC1=C(N)Oc2cc(O)ccc2C1c1cccs1 (stereo unspecified)	n	n	n	n
Cc1ccc(C(=O)c2cc([N+](=O)[O-])ccc2N2CCOCC2)c(C)c1	79	n	n	n
O=C(O)CN1C(=O)C2(OCCCO2)c2ccccc21	n	n	n	n
COc1ccc(C(=O)/C=C/c2ccc(F)cc2)c(OC(=O)c2ccc([N+](=O)[O-])cc2)c1	n	n	n	70
Cc1cc(NC(=O)C(=O)NCCN2CCN(C(=O)c3cccs3)CC2)ccc1Br	n	n	34	n
c1ccc(COc2ccc(CNCc3cccnc3)cc2)cc1	x	x	x	n
N#Cc1ccc(NC(=O)C2CC(c3ccc(F)cc3)=NO2)cc1 (stereo unspecified)	n	n	n	93
CCCOc1ccc(C(=O)NCC(c2cccs2)N(C)C)cc1 (stereo unspecified)	x	x	x	94.0
COc1ccc(CC(=O)Nc2ccc(-c3noc(-c4cccc(OC)c4)n3)cc2)cc1	39	n	n	n
O=C(CSc1nnnn1-c1ccc(F)cc1)NCc1cccs1	x	x	x	n
CCCn1c(=O)c2ccccc2n2c(SCC(=O)NCc3cccs3)nnc12	n	n	78.9	n
O=S(=O)(NCCc1cn2ccccc2n1)c1ccc(F)c(C(F)(F)F)c1	n	n	n	x
Cc1cc(C(=O)Nc2nc3c(s2)CCCC3)no1	n	n	x	40.3
O=S(=O)(NCC1CCCO1)c1ccc(S(=O)(=O)N(Cc2ccccc2F)C2CCCCC2)cc1 (stereo unspecified)	n	n	n	n
COc1ccccc1-c1c(C(F)(F)F)oc2cc(OCC(=O)Nc3cc(C)ccc3C)ccc2c1=O	x	x	x	n
